Reference: PubChem BioAssay (NCI)
This is part of a sample that, as a whole, favours compounds with a hit. Of some 83,000 tested, about 20% had one in any assay.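 Activity criterion: percent growth below 10, measured after cells in 96-well plates were exposed to a single compound concentration for 48 hours.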 Active and inactive are the calls of the source.

These compounds were tested on HL-60(TB) leukemia (assay: NCI-60 one-dose screen, 48 h (100 = growth as untreated, 0 = no growth, -100 = all killed)). Conditions: 10 µM unless noted.

Structure (SMILES) | growth
COc1ccc(C(=O)c2c(N)c(C#N)cn2-c2ccc(Cl)cc2Cl)cc1 | 84.7% (inactive)
COc1ccccc1N1CCN(C2=NN=C(c3cccc(Cl)c3)c3ccccc3C2)CC1 | -55.5% (active)
O=S(=O)(NCCCNc1nccc(-c2[nH]c(-c3ccccc3)nc2-c2ccc(F)c(O)c2)n1)c1ccc(C(F)(F)F)cc1 | -3% (active)
Oc1ccc(CSc2nnc(-c3ccc(Oc4ccccc4)cc3)o2)c2cccnc12 | 19.1% (inactive)
Cc1ccc2c(c1)C13C(=C2Br)CCCN1C(=O)c1ccccc13 (stereo not drawn) | 68.2% (inactive)
CN1c2ccccc2Sc2cc(/C=N/Nc3ccnc4cc(Cl)ccc34)ccc21 | 77.1% (inactive)
Nc1nc(N)c2c(n1)NC(c1ccc(Cl)cc1)CC(c1ccc(Nc3nc(NCCO)nc(Nc4ccc(Cl)cc4)n3)cc1)=N2 (stereo not drawn) | 9.81% (active)
COc1cc(-c2nc(-c3ccccc3)[nH]c2-c2ccnc(NCCCNS(=O)(=O)c3cccc(F)c3)n2)ccc1Cl | 55.1% (inactive)
